Where “and” joins values, the source holds several entries; their conditions need not be identical. Identical values can stand only once. Calls of active or inactive are those of the source. Entries that show only a call come without a potency. Unless noted, calls come from the whole dose curve; as a rule, active = well fitted curve in the direction sought with a large enough effect in the repeat runs; inconclusive = weak or mixed curves; inactive = no such curve, though single readings can be large; an effect the other way counts as inactive or inconclusive.
Assays:
[1] = qHTS assay to identify small molecule antagonists of the glucocorticoid receptor (GR) signaling pathway - cell viability counter screen (AID 720693); note: nearly all actives have a fitted effect of over 55% in size; note: potency is the fitted concentration of half-maximal effect
[2] = qHTS assay for identifying genotoxic compounds that show differential cytotoxicity against isogenic chicken DT40 cell lines with known DNA damage response pathways - wild type cell line (AID 743012); note: nearly all actives have a fitted effect of over 60% in size; note: potency is the fitted concentration of half-maximal effect
Outline: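 Parental DNA repair-proficient DT40 cells, 300 per well, were pre-incubated ~0.5 h at 37 C/5% CO2, pin-dosed with compounds in DMSO, then incubated 40 h. Viability was read as CellTiter-Glo luminescence after 30 min at room temperature.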

[3] = qHTS assay for identifying genotoxic compounds that show differential cytotoxicity against isogenic chicken DT40 cell lines with known DNA damage response pathways - Rev3 mutant cell line (AID 743014); note: nearly all actives have a fitted effect of over 55% in size; note: potency is the fitted concentration of half-maximal effect
[4] = qHTS assay for identifying genotoxic compounds that show differential cytotoxicity against isogenic chicken DT40 cell lines with known DNA damage response pathways - Rad54/Ku70 mutant cell line (AID 743015); note: nearly all actives have a fitted effect of over 60% in size; note: potency is the fitted concentration of half-maximal effect
[5] = qHTS assay to identify small molecule antagonists of the androgen receptor (AR) signaling pathway - cell viability counter screen (AID 743033; note: nearly all actives have a fitted effect of over 45% in size; note: potency is the fitted concentration of half-maximal effect)
[6] = biological target: Androgen receptor (Homo sapiens) (UniProt P10275); test: qHTS assay to identify small molecule agonists of the androgen receptor (AR) signaling pathway using the MDA cell line (AID 743040; note: nearly all actives have a fitted effect of over 20% in size)
Androgen receptor (Homo sapiens), sequence (P10275 whole entry, looked up): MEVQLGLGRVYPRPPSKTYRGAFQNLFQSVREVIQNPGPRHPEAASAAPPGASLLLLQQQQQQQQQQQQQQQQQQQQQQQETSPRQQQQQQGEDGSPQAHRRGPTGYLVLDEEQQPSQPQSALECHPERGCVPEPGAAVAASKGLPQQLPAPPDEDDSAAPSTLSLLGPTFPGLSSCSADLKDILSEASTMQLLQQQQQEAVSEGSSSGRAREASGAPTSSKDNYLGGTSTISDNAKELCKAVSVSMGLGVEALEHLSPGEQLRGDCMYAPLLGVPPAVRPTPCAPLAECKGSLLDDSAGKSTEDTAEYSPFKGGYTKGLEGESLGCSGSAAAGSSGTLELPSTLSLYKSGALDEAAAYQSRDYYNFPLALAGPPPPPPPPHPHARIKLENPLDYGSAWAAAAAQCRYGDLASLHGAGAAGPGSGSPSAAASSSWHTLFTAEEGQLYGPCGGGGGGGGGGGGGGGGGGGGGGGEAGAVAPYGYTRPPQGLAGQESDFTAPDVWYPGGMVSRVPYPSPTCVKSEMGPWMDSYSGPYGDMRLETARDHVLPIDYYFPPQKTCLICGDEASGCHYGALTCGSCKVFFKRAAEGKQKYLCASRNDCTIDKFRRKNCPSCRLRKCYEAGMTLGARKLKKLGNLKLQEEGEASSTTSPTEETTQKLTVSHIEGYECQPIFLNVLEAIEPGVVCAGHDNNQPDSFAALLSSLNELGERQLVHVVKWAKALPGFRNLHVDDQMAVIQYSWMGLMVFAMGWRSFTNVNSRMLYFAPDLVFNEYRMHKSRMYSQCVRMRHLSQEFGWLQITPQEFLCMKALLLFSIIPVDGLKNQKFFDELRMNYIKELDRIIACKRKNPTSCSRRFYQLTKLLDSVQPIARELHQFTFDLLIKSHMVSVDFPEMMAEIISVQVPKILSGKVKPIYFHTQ
Outline: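 MDA-kb2 breast carcinoma cells stably carrying an MMTV-driven luciferase reporter (AR- and GR-responsive) were seeded and held 5 h at 37C, 0% CO2, then exposed to compounds in DMSO for 16 h. Luminescence was read 30 min after ONE-Glo addition.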

[7] = qHTS assay to identify small molecule antagonists of the androgen receptor (AR) signaling pathway using the MDA cell line - cell viability counter screen (AID 743041; note: nearly all actives have a fitted effect of over 45% in size; note: potency is the fitted concentration of half-maximal effect)
Outline: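 MDA-kb2 AR-luc human breast carcinoma cells (MMTV-luciferase, AR/GR responsive) were treated with compounds plus R1881 agonist for 16 h at 37 °C. Viability was read as CellTiter-Fluor fluorescence in the same wells as the reporter assay.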

[8] = biological target: Androgen receptor (Homo sapiens) (UniProt P10275); test: qHTS assay to identify small molecule antagonists of the androgen receptor (AR) signaling pathway using the MDA cell line (AID 743042; note: potency is the fitted concentration of half-maximal effect; nearly all actives have a fitted effect of over 55% in size)
Outline: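 MDA-kb2 cells (human breast carcinoma, stably carrying an MMTV-luciferase reporter responsive to AR and GR) were plated at 3,000 cells/well and preincubated 5 hr at 37C, then given compound plus R1881 agonist for 16 h. ONE-Glo luminescence was read.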

[9] = qHTS assay to identify small molecule antagonists of the thyroid receptor (TR) signaling pathway - cell viability counter screen (AID 743064); note: nearly all actives have a fitted effect of over 50% in size; note: potency is the fitted concentration of half-maximal effect
Outline: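 CellTiter-Fluor readout, 30 min at 37 °C/5% CO2, following 23.5 h incubation of GH3.TRE-Luc cells with test compound and 1 nM T3 (final).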

[10] = qHTS assay to identify small molecule antagonists of the thyroid receptor (TR) signaling pathway (AID 743065); note: nearly all actives have a fitted effect of over 55% in size; note: potency is the fitted concentration of half-maximal effect
Outline: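 GH3.TRE-Luc rat pituitary cells carrying two TR response elements driving luciferase were plated for 4 h, given compound plus 1 nM T3 (final), and incubated 23.5 h at 37 C. ONE-Glo luminescence measured reporter inhibition; CellTiter-Fluor fluorescence tracked cytotoxicity.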

[11] = qHTS assay to identify small molecule antagonists of the estrogen receptor alpha (ER-alpha) signaling pathway - cell viability counter screen (AID 743074; calls by dose curve; note: nearly all actives have a fitted effect of over 45% in size; note: potency is the fitted concentration of half-maximal effect)
[12] = qHTS assay to identify small molecule antagonists of the estrogen receptor alpha (ER-alpha) signaling pathway using the BG1 cell line - cell viability counter screen (AID 743081);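 note: compound given together with 17beta-estradiol as the ER stimulus; nearly all actives have a fitted effect of over 45% in size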; note: potency is the fitted concentration of half-maximal effect
Aromatase (Homo sapiens) = Aromatase (Homo sapiens) (UniProt P11511); test: qHTS assay to identify aromatase inhibitors (AID 743083); note: nearly all actives have a fitted effect of over 55% in size; note: potency is the fitted concentration of half-maximal effect
Aromatase (Homo sapiens), sequence (P11511 whole entry, looked up): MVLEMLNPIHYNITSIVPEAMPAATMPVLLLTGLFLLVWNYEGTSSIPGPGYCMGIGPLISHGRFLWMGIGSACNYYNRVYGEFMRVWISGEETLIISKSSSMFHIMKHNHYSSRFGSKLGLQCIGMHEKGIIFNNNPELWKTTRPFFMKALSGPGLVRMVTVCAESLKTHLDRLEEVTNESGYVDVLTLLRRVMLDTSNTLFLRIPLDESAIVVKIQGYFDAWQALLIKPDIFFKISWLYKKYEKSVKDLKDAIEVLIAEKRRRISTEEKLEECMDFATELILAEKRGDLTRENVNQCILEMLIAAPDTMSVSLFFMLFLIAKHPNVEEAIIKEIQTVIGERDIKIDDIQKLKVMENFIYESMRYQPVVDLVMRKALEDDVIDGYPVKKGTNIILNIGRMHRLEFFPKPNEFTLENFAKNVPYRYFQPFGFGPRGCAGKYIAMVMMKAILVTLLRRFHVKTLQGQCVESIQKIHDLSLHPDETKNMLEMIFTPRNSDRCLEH

[13] = biological target: Androgen receptor (Homo sapiens) (UniProt P10275); test: qHTS assay to identify small molecule antagonists of the androgen receptor (AR) signaling pathway (AID 743035; active = well fitted inhibition curve with a large enough effect in the signal ratio in the repeat runs, not every such curve was filed as active; inconclusive = weak or mixed curves, or effect the other way; inactive = no such curve, though single readings can be large or run the other way; the % refers to the signal ratio; note: potency is the fitted concentration of half-maximal effect)
Outline: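 HEK293 cells stably carrying a UAS-driven beta-lactamase reporter (AR-UAS-bla GripTite) were plated for 4 h at 37C, then given compound and the agonist R1881 and incubated 16 h. Reporter activity was read by LiveBLAzer B/G FRET fluorescence after 2 h at room temperature.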

[14] = system: thyroid hormone receptor (rat, GH3 cells); test: qHTS assay to identify small molecule agonists of the thyroid receptor (TR) signaling pathway (AID 743066; calls by dose curve)
[15] = biological target: Estrogen receptor (Homo sapiens) (UniProt P03372); test: qHTS assay to identify small molecule agonists of the estrogen receptor alpha (ER-alpha) signaling pathway (AID 743075; calls by dose curve; note: potency is the fitted concentration of half-maximal effect)
Estrogen receptor (Homo sapiens), sequence (P03372 whole entry, looked up): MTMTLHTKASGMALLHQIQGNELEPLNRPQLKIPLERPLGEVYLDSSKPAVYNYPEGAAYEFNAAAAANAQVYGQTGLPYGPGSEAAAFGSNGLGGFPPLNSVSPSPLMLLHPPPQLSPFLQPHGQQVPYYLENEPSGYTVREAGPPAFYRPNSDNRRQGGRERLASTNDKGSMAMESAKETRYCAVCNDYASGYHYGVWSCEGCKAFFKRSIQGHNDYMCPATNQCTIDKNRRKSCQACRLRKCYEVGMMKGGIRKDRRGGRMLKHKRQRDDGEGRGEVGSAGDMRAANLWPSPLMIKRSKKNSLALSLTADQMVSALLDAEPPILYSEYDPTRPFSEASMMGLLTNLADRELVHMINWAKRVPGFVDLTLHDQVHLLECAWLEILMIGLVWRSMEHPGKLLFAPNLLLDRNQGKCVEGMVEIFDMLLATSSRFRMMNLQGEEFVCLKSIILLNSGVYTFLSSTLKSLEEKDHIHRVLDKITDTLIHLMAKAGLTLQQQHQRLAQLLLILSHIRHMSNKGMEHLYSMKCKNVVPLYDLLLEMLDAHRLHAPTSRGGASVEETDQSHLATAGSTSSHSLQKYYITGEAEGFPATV

[16] = biological target: Estrogen receptor (Homo sapiens) (UniProt P03372); test: qHTS assay to identify small molecule agonists of the estrogen receptor alpha (ER-alpha) signaling pathway using the BG1 cell line (AID 743079); note: nearly all actives have a fitted effect of over 20% in size; note: potency is the fitted concentration of half-maximal effect
[17] = qHTS assay to identify small molecule antagonists of the estrogen receptor alpha (ER-alpha) signaling pathway using the BG1 cell line (AID 743080; calls by dose curve;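 note: BG1 cells stimulated with 17beta-estradiol alongside compound; series mostly up to about 70 µM; nearly all actives have a fitted effect of over 25% in size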)
Outline: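 Quantitative HTS on the Tox21 10K library: BG1 cells with endogenous ER-alpha and ERE-luciferase reporter, 17beta-estradiol stimulation, 21.5 h compound exposure, luminescence endpoint with parallel fluorescence cytotoxicity counter-read.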

[18] = biological target: Androgen receptor (Homo sapiens) (UniProt P10275); test: qHTS assay to identify small molecule agonists of the androgen receptor (AR) signaling pathway (AID 743036; active = well fitted activation curve with a large enough effect in the signal ratio in the repeat runs, with a control signal flat, not every such curve was filed as active; inconclusive = weak or mixed curves, or effect the other way; inactive = no such curve, though single readings can be large or run the other way; the % refers to the signal ratio)
Outline: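 Following a 4 h settling period, AR-UAS-bla HEK293 cells were dosed with compounds for 16 h at 37C. A 2 h room-temperature incubation with LiveBLAzer B/G FRET substrate preceded the fluorescence measurement.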

[19] = biological target: Estrogen receptor (Homo sapiens) (UniProt P03372); test: qHTS assay to identify small molecule antagonists of the estrogen receptor alpha (ER-alpha) signaling pathway (AID 743069; active = well fitted curve in the direction sought with a large enough effect in the signal ratio in the repeat runs, not every such curve was filed as active; inconclusive = weak or mixed curves, or effect the other way; inactive = no such curve, though single readings can be large or run the other way; the % refers to the signal ratio; note: potency is the fitted concentration of half-maximal effect)
Outline: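 HEK293 cells stably carrying an ER-alpha-UAS-bla beta-lactamase reporter were pre-cultured overnight in 2% charcoal-stripped FBS medium. Test compounds in DMSO were added together with 17beta-estradiol for 18 hr at 37C. Read-out was fluorescence after 2 hr with LiveBLAzer B/G FRET substrate at room temperature.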

| Structure (SMILES) | Potency [1] | Potency [2] | Potency [3] | Potency [4] | Potency [5] | Potency [6] | Potency [7] | Potency [8] | Potency [9] | Potency [10] | Potency [11] | Potency [12] | Potency (Aromatase (Homo sapiens)) | Potency [13] | outcome [14] | Potency [15] | Potency [16] | Potency [17] | Potency [18] | Potency [19] |
| --- | --- | --- | --- | --- | --- | --- | --- | --- | --- | --- | --- | --- | --- | --- | --- | --- | --- | --- | --- | --- |
| N#CSCSC#N | 22.4 µM (active) and 21.7 µM (active) | 5.57 µM (active) and 1.21 µM (active) | 1.98 µM (active) and 1.91 µM (active) | 3.51 µM (active) and 1.52 µM (active) | 22.4 µM (active) and 24.3 µM (active) | inactive | 62.5 µM (active) and 60.5 µM (active) | 55.7 µM (active) and 60.5 µM (active) | 2.79 µM (active) and 4.28 µM (active) | 1.98 µM (active) and 2.15 µM (active) | inactive | inactive | 14 µM (active) and 17.1 µM (active) | – | – | – | – | – | – | – |
| C=CC(=O)OCC(COC(=O)C=C)(COC(=O)C=C)COC(=O)C=C | 8.71 µM (active) | 0.77 µM (active) | 0.969 µM (active) | 0.686 µM (active) | 6.92 µM (active) | inactive | 7.7 µM (active) | 1.93 µM (active) | 2.73 µM (active) | 1.93 µM (active) | 43.6 µM (active) | 24.3 µM (active) | 3.06 µM (active) | 4.36 µM (active) | inactive | 27.5 µM [inconclusive] (active) | – | – | – | – |
| CCCCCCCCCCCCCN1CC(C)OC(C)C1 (centres undefined) | inactive | 54.5 µM (active) | 27.3 µM (active) | 30.6 µM (active) | inactive | – | inactive | – | inactive | inactive | inactive | inactive | inactive | – | inactive | inactive | inactive | inactive | – | – |
| C[C@@H]1O[C@@H](O[C@@H]2C=C3CC[C@@H]4[C@H](CC[C@]5(C)[C@@H](c6ccc(=O)oc6)CC[C@]45O)[C@@]3(C)CC2)[C@H](O)[C@H](O)[C@H]1O | 0.091 µM (active) | 0.127 µM (active) | 0.101 µM (active) | 0.127 µM (active) | 0.0057 µM (active) | – | inactive | – | inactive | inactive | – | inactive | inactive | – | inactive | – | – | – | – | – |
| CCOP(=S)(OCC)OC(Cl)C(Cl)(Cl)Cl (centres undefined) | inactive | inactive | inactive | inactive | inactive | – | inactive | – | inactive | – | inactive | inactive | – | – | inactive | – | – | – | – | – |
| BrC(Br)Br | inactive | inactive | inactive | inactive | inactive | – | inactive | – | inactive | inactive | inactive | inactive | inactive | – | inactive | – | – | – | – | – |
| O=C1c2ccccc2C(=O)C1C(=O)C(c1ccccc1)c1ccc(Cl)cc1 (centres undefined) | 19.5 µM (active) | 27.3 µM (active) | 27.3 µM (active) | 21.7 µM (active) | 13.8 µM (active) | inactive | – | 15.4 µM (active) | 27.3 µM (active) | 15.4 µM (active) | 43.6 µM (active) | – | 54.5 µM (active) | – | inactive | inactive | inactive | – | inactive | – |
| Clc1ccc(-c2ccc(Cl)c(Cl)c2Cl)c(Cl)c1Cl | inactive | inactive | inactive | inactive | inactive | – | inactive | – | inactive | inactive | inactive | inactive | inactive | – | inactive | inactive | inactive | inactive | – | – |
| Oc1ccc(C(=C(Cl)Cl)c2ccc(O)cc2)cc1 | inactive | inactive | inactive | inactive | inactive | – | inactive | – | inactive | – | – | inactive | inactive | – | inactive | – | 0.243 µM (active) | inactive | – | 48.9 µM [inconclusive] (active) |
| CC(=O)C(Cl)(Cl)Cl | inactive | 13.2 µM (active) | 16.6 µM (active) | 16.6 µM (active) | 10.6 µM (active) | inactive | 26.4 µM (active) | 13.2 µM (active) | 5.9 µM (active) | 2.35 µM (active) | inactive | 23.5 µM (active) | 13.2 µM (active) | 5.31 µM (active) | inactive | – | – | – | – | – |
| CC(C)[C@H](C(=O)OC(C#N)c1cccc(Oc2ccccc2)c1)c1ccc(OC(F)F)cc1 (some centres undefined) | inactive | 24.3 µM (active) | 34.4 µM (active) | 27.3 µM (active) | inactive | – | inactive | – | inactive | 54.5 µM (active) | inactive | inactive | – | – | inactive | – | – | – | – | – |
| Cc1cc(C(C)(C)c2cc(C)c(O)c(C)c2)cc(C)c1O | 42.2 µM (active) | 52.7 µM (active) | 26.4 µM (active) | 26.4 µM (active) | 26.6 µM (active) | inactive | inactive | 29.6 µM (active) | 23.5 µM (active) | 11.8 µM (active) | – | inactive | 16.7 µM (active) | – | inactive | – | – | – | – | – |
| CC(=O)[O-].CC(=O)[O-].[Hg+2] | 6.16 µM (active) | 1.54 µM (active) | 1.54 µM (active) | 1.09 µM (active) | 11 µM (active) | – | 27.3 µM (active) | – | 1.37 µM (active) | – | 49 µM (active) | 61.1 µM (active) | 2.73 µM (active) | – | – | – | – | – | – | – |
